Laboratory results published in PubChem BioAssay AID651815 (National Center for Advancing Translational Sciences (NCATS), 2012).
The campaign covered roughly 2,100 compounds. About 1,100 (52%) were called active. About 29% were inconclusive and are not listed. So high a share suggests a set chosen from earlier hits. Some of the results follow. A number with no mark means an inactive call. Calls follow the shape of the dose curve; as a rule, active = well fitted inhibition curve with a large enough effect; inconclusive = small, poorly fitted or top-dose-only effect; inactive = no such curve, though single readings can be large or run the other way.

Target: DNA dC->dU-editing enzyme APOBEC-3F (Homo sapiens) (UniProt Q8IUX4)
Assay: qHTS for inhibitors of Vif-A3F interactions: Cherry picks counterscreen; also: nearly all actives have a fitted effect of over 65% in size
Conditions: HeLa A3F-eYFP/Vif cells, eYFP fluorescence, 24 h; series mostly up to 46.1 µM; activity, negative = inhibitor: at the top concentration
From the text: The recent discovery and characterization of host restriction factors, which provide a potent defense to invading retroviruses, has provided new targets for antiviral drug development. APOBEC3G (A3G) and APOBEC3F (A3F) are potent cytidine deaminases that block HIV-1 replication; HIV-1 expresses the Vif protein, which counteracts A3G and A3F by binding to them and inducing their proteasomal degradation. The Vif-A3G and Vif-A3F interactions provide two potential targets for development of small molecules which can interfere with the ability of Vif to degrade A3G or A3F. […] To identify inhibitors that can interfere with Vif mediated degradation of A3G and A3F, we have developed Hela cell lines that stably express A3G or A3F tagged with eYFP at the C-terminal end (A3G-eYFP or A3F-eYFP, respectively) and Vif. In the absence of an inhibitor, Vif induces degradation of A3G-eYFP and A3F-eYFP, and the cells are not fluorescent. In the presence of an inhibitor, it is expected that Vif will be unable to degrade A3G-eYFP and/or A3F-eYFP, resulting in an increase in yellow fluorescence. In this counterscreen assay, Vif A3F was screened against the cherry picks ordered from the MLSMR. NIH Chemical Genomics Center [NCGC] NIH Molecular Libraries Probe Centers Network [MLPCN] MLPCN Grant: MH093245 Assay Submitter (PI): Vinay Pathak, National Cancer Institute
A3F-Vif cells were harvested from T225 flask and resuspended in phenol free OPTI-MEM medium with 5% FBS. Then 5 uL of 140,000 cells/mL resuspended cells was dispensed into each well of low base Aurora COC 1,536-well plates (black walled, clear bottom) using a Multidrop Combi dispenser. After overnight culture at 37 deg C with 5% CO2, a total of 23 nL of compounds at 5 selected concentrations from the NPC or positive control (2 mM stock of MG132) in DMSO was transferred to each well of the assay plate using a pintool (Kalypsys, San Diego, CA), and the plates were further incubated at 37 deg C with 5% CO2 for 24 hours. After that, the plates were measured on Acumen Explorer (TTP Lab Tech). The fluorescence was detected by 488 nm/Ex and […].
% is scaled to controls: 0 for no effect and ±100 for the full control effect; potency is read from the fitted curve at half-maximal effect.

Sequence of DNA dC->dU-editing enzyme APOBEC-3F (Homo sapiens) (Q8IUX4 whole entry, looked up): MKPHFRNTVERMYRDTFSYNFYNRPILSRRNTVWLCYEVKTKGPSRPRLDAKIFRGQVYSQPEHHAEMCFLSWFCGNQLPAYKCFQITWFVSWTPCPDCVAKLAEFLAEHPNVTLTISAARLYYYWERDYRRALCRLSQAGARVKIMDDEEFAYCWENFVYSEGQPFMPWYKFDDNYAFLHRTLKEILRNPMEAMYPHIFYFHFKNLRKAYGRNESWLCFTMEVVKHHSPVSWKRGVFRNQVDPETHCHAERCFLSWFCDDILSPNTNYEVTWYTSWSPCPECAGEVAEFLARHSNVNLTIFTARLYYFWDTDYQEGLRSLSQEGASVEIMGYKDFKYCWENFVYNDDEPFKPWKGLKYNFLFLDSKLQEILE

SMILES | Potency | activity, negative = inhibitor
Nc1c(C(=O)C2CC2)sc2nc(-c3cccs3)cc(C(F)(F)F)c12 | 1.16 µM (active) | –
O=C(c1ccccc1)C1C(=O)c2ccccc2C1=O | – | 11.3%
COc1ccccc1N1CCN(C(=O)c2cc(=O)c3cc(C)cc(C)c3o2)CC1 | 0.125 µM (active) | –
Cc1ccc(NC(=O)/C=C/c2ccc([N+](=O)[O-])s2)c(C)c1 | 18.4 µM (active) | –
COCCNC(=O)C(=O)Nc1ccc2c(c1)N(S(=O)(=O)c1cccs1)CCC2 | 2.23 µM (active) | –
O=S(=O)(Nc1nc2n(n1)C(c1ccccc1)C=C(c1ccc(Cl)cc1)N2)c1ccccc1 (stereo not given) | – | -20.2%
Cc1ccccc1-n1c(/C=C/c2c(C)n(C)c3ccccc23)nc2ccccc2c1=O | 18.4 µM (active) | –
COC(=O)c1sccc1S(=O)(=O)N(CC(=O)Nc1cc(F)ccc1F)c1ccc(C)c(C)c1 | – | -18.6%
O=C(Nc1ccc(Oc2ccc(NC(=O)Nc3ccccc3Cl)cc2)cc1)Nc1ccccc1Cl | 18.4 µM (active) | –
NNC(=O)c1oc2nc(-c3ccccc3)cc(-c3ccco3)c2c1N | 16.4 µM (active) | –
O=C(O)Cc1sc(NC2CCCCC2)nc1-c1ccc(Cl)cc1 | – | -13.1%
COc1ccc(C2=CC(c3ccc(N(C)C)cc3)n3nnnc3N2)cc1 (stereo not given) | 16.4 µM (active) | –
Cc1cc2oc3ccc(NCCCn4ccnc4)cc3c(=O)c2cc1C | – | -778% [at 46.1 µM, above what the read-out allows, likely interference]
Cc1cc(C)nc(-n2nc(C)cc2NC(=O)c2ccc(F)cc2F)n1 | – | -4.7%
NC(=O)c1ccccc1NC(=S)NC(=O)CCc1ccccc1 | 9.94 µM (active) | –
O=C(NC(=S)Nc1c(Cl)cc(Cl)cc1Cl)c1ccccc1 | – | 0.68%
CCCN1C=CC(=CC=C(C#N)C#N)C=C1 | 17.7 µM (active) | –
COc1cccc(Nc2nc(Nc3ccc(Cl)c(C(=O)O)c3)nc(C)c2[N+](=O)[O-])c1 | – | -17.5% [at 36.9 µM]
Cc1c(N=C2N=C(NC(=O)c3cccs3)c3ccccc32)c(=O)n(-c2ccccc2)n1C | 14 µM (active) | –
Cc1nc2c3ccccc3n(Cc3ccccc3F)c2s1 | 17.7 µM (active) | –
O=C(Cn1c(=O)n(Cc2ccco2)c(=O)c2sc3ccccc3c21)Nc1ccccc1C(F)(F)F | 23.1 µM (active) | –
CCOc1ccccc1Nc1nnc(-c2cc3cc(OC)ccc3oc2=O)s1 | 9.2 µM (active) | –

SMILES | Potency | activity, negative = inhibitor
CCOc1ccc(C(C)=O)cc1COc1cccnc1[N+](=O)[O-] | 9.94 µM (active) | –
CCOc1cc(/C=C2/SC(=S)N(CC3CCCO3)C2=O)ccc1O (stereo not given) | 14.6 µM (active) | –
O=c1c2ccccc2sc2ccc(NCCCN3CCOCC3)cc12 | 16.4 µM (active) | –
c1ccc2c(c1)Cc1cc3ccccc3nc1-2 | 9.2 µM (active) | –
CCOc1ccc(CN2C(=O)c3ccccc3Sc3ccc(C(=O)O)cc32)cc1 | 7.31 µM (active) | –
CC(C)NC(=S)N/N=C1\CCCCc2ccccc21 | – | 1.48%
COc1ccc(S(=O)(=O)Nc2cccc(-c3ccc4nncn4n3)c2)cc1 | 3.14 µM (active) | –
COC(=O)COc1cccc2c(=O)n(CC(=O)NCc3ccccc3)ccc12 | 4.44 µM (active) | –
Nc1c(C(=O)N/N=C/c2ccc(F)cc2)oc2nc(-c3ccccc3)cc(-c3ccco3)c12 | 14 µM (active) | –
O=C(N/N=C/c1ccc2c(c1)OCO2)c1cc(-c2ccncc2)nc2ccccc12 | 6.27 µM (active) | –
CC(=O)c1ccc2cccc3c2c1N=CN3C | 12.5 µM (active) | –
Nc1ccccc1/C=C/c1ccnc2ccccc12 | 16.4 µM (active) | –
CCCCCCc1cc2cc(-c3nnc(-c4ccccc4)o3)c(=O)oc2cc1O | 3.53 µM (active) | –
CC(=O)c1cccc(-c2ccnc3c2CC(C(=O)NCC2CCOCC2)O3)c1 (stereo not given) | 4.44 µM (active) | –
COc1ccccc1NS(=O)(=O)c1cc([N+](=O)[O-])ccc1N/N=C/c1c(C)[nH]c2ccccc12 | 3.96 µM (active) | –
CN1/C(=C/C=C(/C#N)C(N)=O)C(C)(C)c2ccccc21 | 7.04 µM (active) | –
CCOC(=O)c1sc(NC(=S)NC(=O)c2ccco2)nc1C | – | 1.21%
N#C/C(=C/c1ccc(N2CCCCC2)o1)c1cccc(F)c1 | 4.11 µM (active) | –
O=[N+]([O-])c1cc(-c2nc(-c3ccccc3)no2)ccc1NCc1ccco1 | 13 µM (active) | –
CS(=O)(=O)N(CC(=O)N1CCN(Cc2ccccc2)CC1)c1ccccc1F | – | -1.61%
COc1ccc2nc3sc(C(=O)Nc4cc(Cl)c(OC)cc4OC)cc3cc2c1 | 4.11 µM (active) | –
Cc1cc(N/N=C/c2ccc([N+](=O)[O-])o2)nc2ccccc12 | 20.6 µM (active) | –

SMILES | Potency | activity, negative = inhibitor
COc1ccccc1C1c2ccc3ccccc3c2Oc2ncn(CCN(C)C)c(=N)c21 (stereo not given) | 15.8 µM (active) | –
O=C(NC1C/C(=N/O)c2cc3c(cc21)OCO3)C(F)(F)F (stereo not given) | – | 11.8%
O=C(NCCc1ccccc1Cl)c1ccc(Cn2c(=O)c3cccn3c3cccnc32)cc1 | 18.4 µM (active) | –
Cn1cccc1/C=C1\CC(C(C)(C)C)C/C(=C\c2cccn2C)C1=O (stereo not given) | 1.3 µM (active) | –
CC(C)N1CCc2c(sc(NC(=O)c3ccc(S(=O)(=O)N4CCOCC4)cc3)c2C#N)C1 | 20.6 µM (active) | –
CC(C)c1ccc(C(=O)NCCCNC(=O)c2cnccn2)cc1 | – | 1.23% [at 36.9 µM]
CCN(CC)c1ccc(/C=N/N=C(N)N)c(O)c1 | 4.44 µM (active) | –
C/C(CC(=O)NCc1ccc(Cl)cc1)=N\NC(=O)COc1ccc(C)cc1Br | 15.8 µM (active) | –
O=C(O)CCCN1C(=O)/C(=C\C(Cl)=C\c2ccccc2)SC1=S | 7.04 µM (active) | –
Cc1[nH]c2ccccc2c1/C=N/Nc1ccc([N+](=O)[O-])cc1 | 9.2 µM (active) | –
O=C(NCc1cc(C(F)(F)F)ccc1Cl)c1cccc2c1C(=O)c1ccc(N3CCOCC3)cc1S2(=O)=O | 18.4 µM (active) | –
CCN(CC)c1ccc(/C=C(/C#N)c2nc3ccccc3[nH]2)c(OC(C)C)c1 | 0.366 µM (active) | –
COc1ccc(NS(=O)(=O)c2cc([N+](=O)[O-])ccc2N/N=C/c2c(C)[nH]c3ccccc23)cc1 | 10.3 µM (active) | –
O=C1COc2ccc(C(=O)CSc3nc4ccccc4c(=O)n3-c3ccc(Cl)c(Cl)c3)cc2N1 | 23.1 µM (active) | –
CCc1nc(Nc2ccc3nccnc3c2)c2oc3ccccc3c2n1 | 23.1 µM (active) | –
FC(F)(F)c1ccccc1NC(=S)NN=C1CCCCCC1 | – | 5.84%
CCOc1ccc(CNC(=O)c2ccccc2NC(=O)c2nsc3ccccc23)cc1 | 16.4 µM (active) | –
CSc1ccccc1NC(=O)COC(=O)/C=C/c1ccco1 | – | 4.47%
N#C/C(=C/c1ccc(N2CCCCCC2)o1)c1ccc(Cl)cc1 | 3.66 µM (active) | –
CN1C(=O)N(C)c2ccc(C=O)c3cccc1c23 | – | 14.9%
CCOC(=O)C1=C(Cc2ccc(F)cc2)C(=O)c2ccccc2C1=O | 16.4 µM (active) | –
